# A selection: hits, their analogues and other compounds. The true share with any hit is near 19%.
# DT40 TDP1 CPT: growth inhibition of DT40 Tdp1-/-;hTDP1 cells with camptothecin (screen for TDP1 inhibitors); chicken DT40 Tdp1-/-;hTDP1 cells + 20 nM CPT, ATP luminescence, 48 h; Potency, µM (series often up to 46.2 µM), inactives show top-dose activity change, negative = growth inhibition, usual class: inhibitors; 12% of 420,000 active; AID 686979; note: potency is the fitted concentration of half-maximal effect; % is set by controls: 0 for no effect and ±100 for the full control effect; nearly all actives have a fitted effect of over 55% in size
#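 Chicken DT40 Tdp1-/- cells complemented with human TDP1, 400 cells/well, exposed to compounds plus 20 nM camptothecin for at least 48 h at 37 C; viability read as ATP content by CellTiter-Glo luminescence.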
# SW480 rerep: induces DNA re-replication in SW480 colon adenocarcinoma cells; 1.8% of 340,000 active; SW480 DNA re-replication, Hoechst DNA content imaging, 48 h; Potency, µM (highest dose often 46.1 µM), for inactives: top-dose re-replication activation, most hits filed as activators; note: potency is the fitted concentration of half-maximal effect; % of control where 0% means no effect; nearly all actives have a fitted effect of over 55% in size
#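 Compounds, transferred as 23 nL by pin tool, were incubated with cells for 48 hr; DNA content per nucleus was then quantified by Hoechst staining and fluorescence plate imaging.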
# MCF10A rereplic: DNA re-replication induction in MCF 10a cells. MCF 10A DNA re-replication, Hoechst nuclear intensity, 48 h. Potency, µM (highest dose often 46.1 µM), without a hit: at the top dose activity, positive = re-replication, usual class: activators. 2.9% of 350,000 active; note: potency is the fitted concentration of half-maximal effect; % of control where 0% means no effect; nearly all actives have a fitted effect of over 50% in size
# TDP1 cell noCPT: qHTS for Inhibitors of human tyrosyl-DNA phosphodiesterase 1 (TDP1): qHTS in cells in absence of CPT | 15% of 420,000 active | Potency, µM (top dose mostly 46.2 µM), inactives show at the highest dose activity change, negative = growth inhibition, hits mostly inhibitors | AID 686978, 2013 | DT40 Tdp1-/- hTDP1 cells, no CPT, ATP luminescence, 48 h; note: potency is the fitted concentration of half-maximal effect; % is set by controls: 0 for no effect and ±100 for the full control effect; nearly all actives have a fitted effect of over 55% in size
#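 No-CPT arm: Tdp1-/-;hTDP1 DT40 cells (400/well) plus compounds, incubated ≥48 hr at 37 °C. Readout CellTiter-Glo luminescence.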
# IL-1B inflam inh: inflammasome signaling inhibition, IL-1 beta readout. 4.7% of 360,000 active. activity change, % at 57.5 µM. THP-1 LPS/ATP IL-1B secretion, AlphaLISA, 16 h; active compounds read low. AID 743279; in the data active = activity change below about -50%; inconclusive = mostly about -30% to -49%; note: % is set by controls: 0 for no effect and ±100 for the full control effect
#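 Secreted IL-1B measured by AlphaLISA bead assay after 16 h compound exposure of THP-1 cells; compounds (final up to 57.5 uM) added 1 h before LPS (250 ng/mL) and ATP (1.25 mM) stimulation; lower signal means less secretion.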
# Chronic BCR inh: inhibitors of chronic active B-cell receptor signaling; ABC-DLBCL IkBa-CBG/CBR reporter, luminescence ratio, 4 h; Potency, µM (series often up to 46.1 µM), inactives show at the top dose activity change, negative = inhibition, usual class: inhibitors; 0.05% of 340,000 active; AID 493014; active = well fitted inhibition curve with a large enough effect in the signal ratio, with a control signal flat, not every such curve was filed as active; inconclusive = small, poorly fitted or top-dose-only effect, or effect the other way, or a change in a side signal; the % refers to the signal ratio;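 note: potency is the fitted concentration of half-maximal effect; plate controls were basal doxycycline-induced cells for no effect and cells given 10 µM MG132 for full effect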
#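 Concentration-response series (up to 46 uM) were applied to TMD8 dual-reporter cells for 4 h at 37C with doxycycline. Green/red ratio, after filter-overlap correction, defined %Activity; red signal alone was normalised to basal cells and zero luminescence.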
# Active calls of the source: *; u = inconclusive; x = no result given. Unless noted, calls come from the whole dose curve; as a rule, active = well fitted curve in the direction sought with a large enough effect; inconclusive = small, poorly fitted or top-dose-only effect, or another doubt; inactive = no such curve, though single readings can be large; an effect the other way counts as inactive or inconclusive.
SMILES,DT40 TDP1 CPT,SW480 rerep,MCF10A rereplic,TDP1 cell noCPT,IL-1B inflam inh,Chronic BCR inh
Cc1ccc2c(c1)C(=O)C(=O)N2CCOc1ccccc1,0.58µM*,4.1µM*,19%,0.73µM*,-2,u
Cc1ccc(Cc2c(C)c(C#N)c3[nH]c4ccccc4n3c2=O)cc1,u,-28%,u,23µM*,-22,8%
CCc1c(C)nc2cc(-c3cccc(Br)c3)[nH]n2c1=O,4.6µM*,u,u,1.5µM*,28,4%
Cc1nnc(NC(=O)c2ccc(S(=O)(=O)N3CCCCC3C)cc2)o1 (configuration not stated),-22%,17%,15%,-20%,-10,u
CCCCCCOc1ccc(C(=N)N(CCCC)CCCC)c2ccccc12,4.2µM*,u,u,2.7µM*,x,x
Cc1ccc(CNC(=O)CCNC(=O)N2CCn3c2nc2ccccc23)cc1,-22%,1%,-2%,u,0,3%
COc1cccc(-c2ccc3ncnc(N(C)C)c3c2)c1,21µM*,x,x,u,x,x
c1cncc(CNc2ccc3c(c2)OCO3)c1,-82%,4%,19%,-19%,-8,0%
COc1ccc(Nc2nc(NCCO)nc(OC)n2)cc1,-24%,-2%,8%,6%,33,-16%
CCN(CC)S(=O)(=O)c1ccc(NC(=O)c2ccc(N3CCCC3=O)cc2)cc1,u,0%,11%,u,-2,u
Cc1ccc(NC(=O)N2CCN3CCCCC3C2)cc1C (configuration not stated),2%,x,x,-2%,x,x
COc1ccc(Oc2nc(-c3ccccn3)nc3ccccc23)cc1,3.3µM*,u,2%,4.1µM*,-93*,u
Cc1ccc(NC(=O)CN2c3cccc4cccc(c34)S2(=O)=O)cc1S(=O)(=O)N1CCOCC1,u,u,4%,18µM*,14,0%
COc1ccc(-c2cc(C(=O)N3CCN(c4ccccc4)CC3)c3ccccc3n2)cc1OC,u,18%,13µM*,16µM*,-20,u
Cc1cc(C)nc(NC(=NCCc2c[nH]c3ccccc23)NC(=O)Nc2cccc([N+](=O)[O-])c2)n1,13µM*,u,8%,7.3µM*,-1,u
Cc1ccc(CN2C(=O)CCC2(C)c2nnnn2Cc2ccccc2)cc1 (configuration not stated),-12%,x,x,-15%,9,x
N[C@H](C(=O)O)c1nn[nH]n1,-10%,x,x,-9%,x,x
CC(=O)c1c(C)n(-c2cccc(Cl)c2)c2ccc(O)cc12,u,-3%,20%,0.52µM*,-10,-9%
c1cc(CNC23CC4CC(CC(C4)C2)C3)ccn1,-6%,0%,-1%,-4%,37,3%
O=C(NCCNC(=O)c1ccc(-c2ccc(Cl)c(Cl)c2)o1)c1cnccn1,u,-5%,9%,15µM*,-74*,u
C=C[C@]1(C)C[C@@H](OC(=O)CSCCN(CC)CC)[C@]2(C)C(C)CC[C@]3(CCC(=O)[C@H]32)[C@@H](C)[C@@H]1O (some centres not stated),8.2µM*,u,0%,8.2µM*,-16,4%
COc1ccc2c(c1)c1c(c(=O)n(-c3cccc(C)c3)c(=O)n1CC(=O)Nc1c(C)cc(C)cc1C)n2C,5%,x,x,-14%,x,x
COC(=O)c1cn([C@@H]2C[C@@H](C(=O)N3CCCCCC3)N(Cc3cc4ccccc4s3)C2)nn1,-29%,x,x,-27%,x,x
Cc1cc(C)n2c(Nc3c(C)cccc3C)c(-c3cccnc3)nc2n1,6%,x,x,-19%,0,x
CCCCN(C)C(=O)c1sc(=O)n(Cc2c(C)cccc2C)c1C,u,x,x,u,-18,x
SMILES,DT40 TDP1 CPT,SW480 rerep,MCF10A rereplic,TDP1 cell noCPT,IL-1B inflam inh,Chronic BCR inh
COc1ccc(-c2c(-c3cc(OC)c(OC)c(OC)c3)noc2C)cn1,0.58µM*,7.3µM*,1.6µM*,0.58µM*,27,u
CCOc1ccc(NC(=O)C2CCCN2S(=O)(=O)c2ccc(OCC)cc2)cc1 (configuration not stated),1%,-2%,u,-3%,65,-2%
COCCNc1nc(Nc2ccc(C(=O)OC)cc2)c2sccc2n1,12µM*,x,x,16µM*,19,x
c1cc(-c2ccc3nncn3c2)ccc1CN1CCOCC1,-25%,x,x,-10%,-9,x
Cc1c(CCOC(=O)C23CC4(C)CC(C)(CC(C)(C4)C2)C3)sc[n+]1CC(=O)c1ccccc1,u,-21%,u,u,-192*,u
CCc1cccc(NC(=O)CCc2c(C)nn(-c3ccc(N4CCCCC4)nn3)c2C)c1,-25%,-1%,13%,u,0,2%
Cc1[nH]c2ccccc2c1CN1CCN(c2ccccn2)CC1,2.3µM*,103%,3%,5.2µM*,x,0%
Brc1ccc2nc(N3CCN(c4ccccc4)CC3)sc2c1,3%,-4%,-3%,-4%,-74*,u
CC(=O)N1CCN(c2ccc(NC(=O)c3ccc4c(c3)OCCO4)cc2)CC1,-21%,3%,6%,-18%,-11,14%
CCC(CO)Nc1ccn2nc(-c3cccs3)cc2n1 (configuration not stated),-21%,x,x,-26%,-50*,x
CC(C)C(=O)Nc1nnc(S(=O)(=O)N(C)Cc2ccc(F)cc2)s1,-21%,x,x,-12%,x,x
COC(=O)Cn1c(CN2CCc3ccccc3C2)nc2c1c(=O)n(C)c(=O)n2C,13µM*,-9%,0%,21µM*,54,5%
Cc1ccc(S(=O)(=O)N2CCCCC2)cc1NC(=O)CNC(C)c1ccc(Cl)c(Cl)c1 (configuration not stated),15µM*,22%,1%,13µM*,-63*,-2%
Cc1cccc(N=c2oc3cc(O)ccc3cc2C(N)=O)c1,u,u,u,15µM*,-19,u
CC(Nc1ccc(Br)cc1)C(=O)N/N=C/c1ccccc1OCc1ccccc1 (configuration not stated),u,u,13%,u,u,u
COc1cc(OC)cc(-c2cc3nc(C)c(CCC(=O)NCCc4cccc(C)c4)c(C)n3n2)c1,16µM*,x,x,u,x,x
